The panel holds about 79,000 compounds, 15% with a hit somewhere; the sample as a whole holds those more often. A number with no mark means an inactive call. Active and inactive are the calls of the source. Cut-off read from the data, not from the text of the source: active = growth inhibition above about 70%; inactive = the rest.
What was measured:
[1] = NCI Yeast Anticancer Drug Screen. Data for the rad50 strain (AID 155);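 note: 0% = growth of vehicle-only cultures of the same strain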; conditions: S. cerevisiae rad50 strain growth inhibition; at 50.0 µM; stronger effect = higher value
Procedure, shortened: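 Readout: growth inhibition relative to vehicle-treated cultures. Compound exposure was carried out in a genetically defined yeast strain deficient in DNA damage repair.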

[2] = NCI Yeast Anticancer Drug Screen. Data for the mec2-1 strain (AID 157); conditions: S. cerevisiae mec2-1 strain, at 50.0 µM, stronger effect = higher value
Procedure, shortened: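 Using mec2-1 yeast: add compound, measure growth, express inhibition versus vehicle-treated cultures.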

[3] = NCI Yeast Anticancer Drug Screen. Data for the sgs1 mgt1 strain (AID 161);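 note: 0% = growth of cultures given vehicle only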; conditions: S. cerevisiae sgs1 mgt1 strain, at 50.0 µM, stronger effect = higher value
Procedure, shortened: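 Compounds are added to genetically altered yeast, and growth is compared with cultures given vehicle alone to give percent inhibition.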

[4] = NCI Yeast Anticancer Drug Screen. Data for the cln2 rad14 strain (AID 165);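 note: 0% = growth equal to vehicle treated cultures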; conditions: S. cerevisiae cln2 rad14 strain, at 50.0 µM, stronger effect = higher value
Procedure, shortened: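 Yeast strain cln2 rad14, bearing defects in cell cycle control and DNA repair, serves as the test system; values reflect growth inhibition compared with vehicle.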

[5] = NCI Yeast Anticancer Drug Screen. Data for the bub3 strain (AID 167); conditions: S. cerevisiae bub3 mutant strain, at 50.0 µM, stronger effect = higher value
Procedure, shortened: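 Readout: yeast growth inhibition, expressed relative to vehicle-only wells. The test organism is a mutant strain from a panel with lesions in DNA repair or checkpoint genes.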

[6] = NCI Yeast Anticancer Drug Screen. Data for the mlh1 rad18 strain (AID 175); conditions: S. cerevisiae mlh1 rad18 strain growth inhibition; at 50.0 µM; stronger effect = higher value
Procedure, shortened: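 Steps: expose repair-defective yeast to compound; measure growth; express inhibition against vehicle-treated controls.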

SMILES	growth inhibition [1]	growth inhibition [2]	growth inhibition [3]	growth inhibition [4]	growth inhibition [5]	growth inhibition [6]
Nc1cccc2c([N+](=O)[O-])cccc12	62.7%	34.4%	62.8%	31.2%	17%	60.2%
CCOC(=O)CC(=O)c1cc(OC)c(OC)c(OC)c1	7.05%	16.8%	8.4%	-75%	39.9%	20.4%
NC(Cc1ccccc1CP(=O)(O)O)C(=O)O (stereo unspecified)	-46.8%	-41.1%	-16.4%	-4.9%	-29.9%	-44.2%
CCOP(=O)(OCC)/C(C#N)=C/c1ccc2ccccc2c1	-7.5%	-5.05%	-16.8%	-16.3%	5%	-13.6%
O=C1CC(=O)C(Br)=C1Br	99.5% (active)	99.5% (active)	99.5% (active)	99.3% (active)	99.4% (active)	99.5% (active)
COc1cc(C(CC#N)CC#N)cc(OC)c1OC	-3.4%	-15.8%	25.8%	6.45%	8.95%	8%
CC1C(C)C1(c1ccccc1)C(C)(C)O (stereo unspecified)	8.55%	1.1%	1.3%	16.9%	-24.1%	-3.45%
O=c1[nH][nH]c(=O)n2c1cc1oc(-c3ccccc3)cc12	0.05%	2.45%	17.8%	-16.1%	23%	22.7%
COc1cccc(-c2nc(-c3cnccn3)n(C3OC(CO)C(O)C3O)n2)c1 (stereo unspecified)	-16.4%	-22.4%	-12.8%	11.6%	-45%	-22.6%
CCCNCC(O)CNc1ccc(Cl)cc1 (stereo unspecified)	3.1%	-7.15%	2.05%	-9.4%	-4.3%	5.65%
OCCN(Cc1ccccc1)C(c1ccccc1)c1ccccc1	98.8% (active)	98.9% (active)	98.8% (active)	98.4% (active)	98.5% (active)	98.9% (active)
NNC(=O)c1oc2ccccc2c1CN(CCO)CCO	3.75%	-2.4%	3.45%	-2.45%	-1.15%	-5.1%
Oc1ccc2ccc(O)cc2c1	21.4%	21.6%	10.4%	12.2%	11.8%	5.4%
[N-]=[N+]=Nc1ccccc1C(=O)NCCNC(=O)c1ccccc1N=[N+]=[N-]	-7.4%	-31.9%	2.25%	6.85%	2.6%	6.75%
NC(=O)c1n[nH]n(-c2ccccc2)c1=O	-13.2%	-5.35%	-7.75%	0.15%	-19.9%	3.85%
CCOC(=O)Cc1nc2sc(C)c(-c3ccccc3)c2c(=O)[nH]1	32.4%	19.6%	27.5%	3.35%	17.2%	31.4%
Cc1ccc(S(=O)(=O)N/N=C(\c2nc3ccc([N+](=O)[O-])cc3[nH]c2=O)C(O)c2ccccc2Cl)cc1 (stereo unspecified)	-1.2%	-9.35%	11.6%	5.85%	10.3%	23.8%
C=CC(C)Cc1ccccc1 (stereo unspecified)	2%	1.05%	7.85%	24.1%	31.5%	25.2%

SMILES	growth inhibition [1]	growth inhibition [2]	growth inhibition [3]	growth inhibition [4]	growth inhibition [5]	growth inhibition [6]
CC(C)(C)NC(=O)CCC1C(C(=O)NC(C)(C)C)C2(Cl)C(Cl)=C(Cl)C1(Cl)C2(Cl)Cl (stereo unspecified)	6.2%	12%	1.6%	9.8%	15.6%	-2.05%
CCC(O)(CC)Cc1ccc(Cl)cc1	-1%	-9.55%	-0.4%	-12.2%	-12.4%	-6.65%
O=C(O)C(=C\c1ccccc1)/C(=C\c1ccccc1)C(=O)OCc1ccccc1	16.9%	5.3%	19.9%	-0.4%	47.5%	8.4%
O=C(C[N+](=O)[O-])OCc1ccccc1	14.8%	22.8%	6.4%	-18.1%	-0.4%	4.65%
CCOC(=O)c1cc2cc(C)cc(C(=O)c3ccc([N+](=O)[O-])cc3)c2[nH]1	15.1%	25.4%	30.6%	4.15%	-0.55%	-16.3%
CC(=O)C1C(=O)NC(=O)C1=O (stereo unspecified)	-2.9%	-23.5%	-14.2%	0.2%	-18.9%	-18.9%
CC1=CC(=O)C(C(C)C)CC1 (stereo unspecified)	1.1%	-1.05%	-11.1%	-43%	-7.75%	-0.35%
O=C(OCCN=C1c2ccccc2CCc2ccccc21)c1ccccc1	-12.2%	-6.45%	18.9%	6.8%	37.3%	0.4%
C[C@@]1(CO)O[C@H]1CCC#C[Si](C)(C)C	-20.9%	-32.4%	-20.2%	6.7%	-14.2%	1.05%
Nc1cc(C(=O)O)cc2ccccc12	14.8%	-5.35%	0.1%	-7.95%	-2.95%	26.6%
CCOC(=O)C1C(c2ccc(Cl)cc2Cl)NC(c2ccc(C)cc2)C(C(=O)OC)S1(=O)=O (stereo unspecified)	13%	-9.8%	-8.85%	27.3%	-5.1%	27.1%
NC(=O)c1ncn(C2OC(CO)C(O)C2O)c1C(N)=O (stereo unspecified)	-7.6%	-24.8%	-12.5%	-4.9%	-0.3%	-24.6%
CCOC(=O)c1ccccc1S(=O)(=O)c1ccccc1C(=O)OCC	1.4%	16.9%	9.85%	11.2%	5.2%	10.4%
Clc1cccc[n+]1CCc1ccccc1	9.4%	22.9%	5.3%	-4.55%	7.55%	44%
Nc1nc2c(c(=O)[nH]1)C(c1ccccc1)C(c1ccccc1)C2 (stereo unspecified)	-2.85%	-8.65%	3.8%	-27.4%	-9.5%	0.15%
Cc1ccc(NC(=O)NCCCCCCNC(=O)Nc2ccc(C)cc2)cc1	-7.05%	-13%	-7.95%	-9.05%	-14.4%	-17.9%
Cc1c(Cl)c2ccccc2n1S(=O)(=O)c1ccccc1	38.1%	-3.55%	31.2%	22.1%	10.5%	21.9%
O=C1C(=O)C([n+]2cccc3ccccc32)=C([O-])C2=C1C1c3ccccc3C2c2ccccc21	98.8% (active)	98.4% (active)	98.9% (active)	98.8% (active)	91% (active)	98.6% (active)

— PubChem BioAssay (NCI)
